Source: PubChem BioAssay AID1159580 (chemical genetic matrix, 2015)
“And” between values parts separate entries of the source, which are not always exact repeats. Identical values can stand only once. Out of some 5,500 compounds screened, about 2,000 (36%) were called active. Not shown: some 18% with an inconclusive outcome. Cut-off read from the data, not from the text of the source: active = normalized growth mostly below about 0.91 (no sharp cut-off); inconclusive = no clear call, values can overlap the other calls; inactive = mostly above about 0.92. The list shows a part of the results.

Test: chemical genetic growth profiling, strain panel (AID 1159580);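 note: tested at 20 µM; growth read once vehicle control cultures reached saturation at 30 °C; 1 = growth at the plate median or of vehicle wells; lower values mean less growth of the strain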
Settings: S. cerevisiae deletion strains, growth OD

Measured: normalized growth

C[C@@H]1CC[C@H]2[C@@H](C)C(O)O[C@@H]3O[C@@]4(C)CC[C@@H]1[C@]32OO4 (some centres not stated)
inactive: locus YBR021W, strain FUR4, active compounds read low 0.857
active: locus YAL013W, strain DEP1, active compounds read low 0.528 | locus YAL021C, strain ccr4, active compounds read low 0.507 | locus YAL026C, strain drs2, active compounds read low 0.358 | locus YAL030W, strain snc1, active compounds read low 0.319 | locus YBL061C, strain skt5, active compounds read low 0.337 | locus YBR009C, strain hhf1, active compounds read low 0.215 | locus YBR023C, strain chs3, active compounds read low 0.331 | locus YBR171W, strain sec66, active compounds read low 0.608 | locus YBR229C, strain ROT2, active compounds read low 0.7 | locus YBR231C, strain swc5, active compounds read low 0.253 | locus YBR279W, strain paf1, active compounds read low 0.276 | locus YCL011C, strain gbp2, active compounds read low 0.231 | locus YCL016C, strain dcc1, active compounds read low 0.275 | locus YCL029C, strain bik1, active compounds read low 0.325 | locus YCL061C, strain MRC1, active compounds read low 0.312 | locus YCL069W, strain vba3, active compounds read low 0.315 | locus YCR088W, strain abp1, active compounds read low 0.321 | locus YDL005C, strain med2, active compounds read low 0.448 | locus YDL035C, strain GPR1, active compounds read low 0.295 | locus YDL040C, strain nat1, active compounds read low 0.408 | locus YDL074C, strain BRE1, active compounds read low 0.556 | locus YDL101C, strain DUN1, active compounds read low 0.325 | locus YDL134C, strain PPH21, active compounds read low 0.314 | locus YDL185W, strain tfp1, active compounds read low 0.139 | locus YDL192W, strain arf1, active compounds read low 0.547 | locus YDR001C, strain nth1, active compounds read low 0.377 | locus YDR069C, strain doa4, active compounds read low 0.386 | locus YDR101C, strain arx1, active compounds read low 0.459 | locus YDR137W, strain rgp1, active compounds read low 0.348 | locus YDR150W, strain NUM1, active compounds read low 0.262 | locus YDR159W, strain sac3, active compounds read low 0.471 | locus YDR162C, strain NBP2, active compounds read low 0.356 | locus YDR195W, strain ref2 0.54 | locus YDR297W, strain sur2, active compounds read low 0.384 | locus YDR318W, strain mcm21, active compounds read low 0.258 | locus YDR334W, strain swr1, active compounds read low 0.276 | locus YDR335W, strain msn5, active compounds read low 0.492 | locus YDR388W, active compounds read low 0.316 | locus YDR392W, strain spt3, active compounds read low 0.133 | locus YDR502C, strain sam2, active compounds read low 0.415 | locus YEL003W, strain gim4, active compounds read low 0.237 | locus YEL037C, strain rad23, active compounds read low 0.407 | locus YEL061C, strain CIN8 (second series), active compounds read low 0.295 | locus YEL061C, strain CIN8, active compounds read low 0.302 | locus YER015W, strain faa2, active compounds read low 0.179 | locus YER016W, strain bim1, active compounds read low 0.235 | locus YER110C, active compounds read low 0.275 | locus YER111C, strain swi4, active compounds read low 0.5 | locus YER155C, strain BEM2 (second series), active compounds read low 0.568 | locus YER155C, strain BEM2, active compounds read low 0.345 | locus YER167W, strain BCK2, active compounds read low 0.198 | locus YFR010W, strain ubp6, active compounds read low 0.391 | locus YGL078C, strain dbp3, active compounds read low 0.477 | locus YGL086W, strain mad1, active compounds read low 0.279 | locus YGL167C, strain pmr1, active compounds read low 0.781 | locus YGL173C, strain kem1, active compounds read low 0.729 | locus YGL227W, strain vid30, active compounds read low 0.254 | locus YGL240W, strain doc1, active compounds read low 0.23 | locus YGL248W, strain PDE1, active compounds read low 0.282 | locus YGL253W, strain hxk2, active compounds read low 0.251 | locus YGR078C, strain PAC10, active compounds read low 0.527 | locus YGR135W, strain pre9, active compounds read low 0.653 | locus YGR229C, strain SMI1, active compounds read low 0.286 | locus YGR252W, strain gcn5, active compounds read low 0.665 | locus YHR013C, strain ard1, active compounds read low 0.234 | locus YHR027C, strain rpn1, active compounds read low 0.221 | locus YHR030C, strain SLT2, active compounds read low 0.252 and 0.332 | locus YHR079C, strain IRE1 (second series), active compounds read low 0.359 | locus YHR079C, strain IRE1, active compounds read low 0.3 | locus YHR094C, strain hxt1, active compounds read low 0.388 | locus YHR129C, strain ARP1, active compounds read low 0.331 | locus YHR142W, strain chs7, active compounds read low 0.284 | locus YHR200W, strain rpn10, active compounds read low 0.562 | locus YIL066C, strain RNR3, active compounds read low 0.229 | locus YIL073C, strain SPO22, active compounds read low 0.308 | locus YIL125W, strain kgd1, active compounds read low 0.411 | locus YIR030C, strain dcg1, active compounds read low 0.381 | locus YJL092W, strain hpr5, active compounds read low 0.346 | locus YJL095W, strain BCK1 (second series), active compounds read low 0.267 | locus YJL095W, strain BCK1, active compounds read low 0.298 and 0.302 | locus YJL115W, strain asf1, active compounds read low 0.443 | locus YJL129C, strain trk1, active compounds read low 0.538 | locus YJL134W, strain LCB3, active compounds read low 0.589 | locus YJL154C, strain vps35, active compounds read low 0.42 | locus YJL164C, strain tpk1, active compounds read low 0.248 | locus YJL166W, strain qcr8, active compounds read low 0.167 | locus YJL168C, strain set2, active compounds read low 0.422 | locus YJL187C, strain SWE1 (second series), active compounds read low 0.392 | locus YJL187C, strain SWE1, active compounds read low 0.299 | locus YJR043C, strain POL32, active compounds read low 0.369 | locus YJR066W, strain TOR1, active compounds read low 0.319
